26 molecules from PubChem BioAssay (NCI) can be followed below.

“And” between values parts separate entries of the source, which are not always exact repeats. Equal entries are not always repeated. About 83,000 compounds went through this panel and 20% of them were active in at least one assay; those are over-represented in the sample as a whole.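 Growth was measured after 48 h exposure to one concentration of compound in 96-well plates. Values under 10 count as active.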 The source made the active and inactive calls.

In the first assay the test system is UACC-62 melanoma. Put plainly: NCI-60 one-dose screen, 48 h (100 = growth as untreated, 0 = no growth, -100 = all killed). The note with it: 10 µM unless noted.
On to `NC(=O)c1cc([N+](=O)[O-])c(Cl)c([N+](=O)[O-])c1Cl`, for which the growth was 5.65% (active). Turning to `O=S(=O)(F)c1ccc(Cl)cc1`, the growth is 103% (inactive). On to `O=[N+]([O-])/C=C/c1ccc(Cl)cc1[N+](=O)[O-]`, for which the growth was 73.7% (inactive). With `COc1cc([N+](=O)[O-])c2ncccc2c1[N+](=O)[O-]`, the growth is 74% (inactive). Same read-out and setting: to `Oc1c(I)cc(I)cc1I` belongs 102% (inactive); to `O=[N+]([O-])/C=C\c1ccc2c(c1)OCO2`, 82.5% (inactive).

Consider `O=[N+]([O-])c1ccc(Br)c([N+](=O)[O-])c1`, for which the growth was 103% (inactive).

For the molecule `O=[N+]([O-])c1ccc(N(CCO)CCO)c2c1no[n+]2[O-]`, the growth is -41.6% (active). Still for that read-out and setting: to `COc1cc(/C=C/[N+](=O)[O-])cc(Br)c1OC` belongs -5.62% (active); to `COc1cc(/C=C\[N+](=O)[O-])ccc1O`, 61.1% (inactive) and 80.2% (inactive); to `Cc1cc(C(C)(C)c2ccc(O)c(C)c2)ccc1O`, 79.3% (inactive). The same measure, in the same setting: then `COC12c3c(C)cc(O)c4c(=O)occ(c34)C(=O)C1C13COC(=O)c4c(O)cc(C)c(c41)C(=O)C2C3OC(C)=O` (configuration not stated), with 97.5% (inactive).

Another assay has as its system LOX IMVI melanoma. The description is as above. The settings on record: 10 µM.
As to `O=C1C=Cc2ccccc2C1=O`, the growth was 90% (inactive). On to `COC1CC2C=C(C)/C=C/C=C/C(=O)NC(c3ccccc3)C/C=C/CCC(O)CC(=O)C2=C1O` (configuration not stated), for which the growth is -91.6% (active). For `Cc1ccc(NC(=O)CBr)cc1`, the growth is 49.8% (inactive). The same measure, in the same setting: then `Cc1ccc(C(=O)C2C(c3ccccc3)N2C2CCCCC2)cc1` (configuration not stated), with 99.9% (inactive) and 98.1% (inactive); and `COc1cc(/C=C/[N+](=O)[O-])cc(OC)c1OC`, with -71.7% (active). Still for that read-out and setting: to `O=C(CBr)Nc1ccc(Cl)cc1` belongs -57.4% (active); to `CC(C)c1cc([N+](=O)[O-])cc([N+](=O)[O-])c1O`, 93.7% (inactive); to `COc1ccccc1/C=C/[N+](=O)[O-]`, 37.4% (inactive). `O=C(CCl)Nc1ccc(Cl)cc1`: the growth is 38.3% (inactive). On the same count and under the same terms, to `Cc1cc(C)c(C[N+](C)(C)C)c(C)c1C` belongs -28.2% (active); to `C[C@]12CC[C@H]3[C@@H](CCC4=CC(=O)CC[C@@H]43)[C@@H]1CC[C@@H]2OC(=O)N(CCCl)N=O`, 39.3% (inactive); to `NNc1ccccc1`, 65.3% (inactive). The same measure, in the same setting: then `COc1ccc(/C=C(\C)[N+](=O)[O-])cc1OC`, with -58.7% (active). Consider `C[CH2][Hg][S]c1ccccc1C(=O)O`, for which the growth was -54.9% (active).

As for `NC(=O)c1cc([N+](=O)[O-])c(Cl)c([N+](=O)[O-])c1Cl`, the growth is -50% (active).

With `O=S(=O)(F)c1ccc(Cl)cc1`, the growth was 96.7% (inactive). The same measure, in the same setting: to `O=[N+]([O-])/C=C/c1ccc(Cl)cc1[N+](=O)[O-]` belongs -94.1% (active). The same measure, in the same setting: then `COc1cc([N+](=O)[O-])c2ncccc2c1[N+](=O)[O-]`, with 12.2% (inactive); and `O=[N+]([O-])/C=C\c1ccc2c(c1)OCO2`, with 18.9% (inactive); and `O=[N+]([O-])c1ccc(Br)c([N+](=O)[O-])c1`, with 13.3% (inactive). On the same count and under the same terms, to `O=[N+]([O-])c1ccc(N(CCO)CCO)c2c1no[n+]2[O-]` belongs -26.5% (active). Turning to `COc1cc(/C=C/[N+](=O)[O-])cc(Br)c1OC`, the growth was -100% (active).

With `COc1cc(/C=C\[N+](=O)[O-])ccc1O`, the growth was -66.1% (active) and 46.7% (inactive). Consider `Cc1cc(C(C)(C)c2ccc(O)c(C)c2)ccc1O`, for which the growth is 85.3% (inactive). Same read-out and setting: then `COC12c3c(C)cc(O)c4c(=O)occ(c34)C(=O)C1C13COC(=O)c4c(O)cc(C)c(c41)C(=O)C2C3OC(C)=O` (configuration not stated), with 104% (inactive).
